Screening results (PubChem)
HP1b chromo inh = HP1-beta chromodomain-methylated histone interaction inhibition. AlphaScreen HP1-beta / biotin-H3K9me3 peptide binding. Potency, µM (top dose mostly 114 µM), without a hit: at the top dose activity change, negative = inhibition, actives largely listed as inhibitors. hit rate 0.56% among 390,000; further: potency means the concentration at half of the fitted maximal effect; nearly all actives have a fitted effect of over 70% in size
Target sequence (P83916 whole entry, looked up): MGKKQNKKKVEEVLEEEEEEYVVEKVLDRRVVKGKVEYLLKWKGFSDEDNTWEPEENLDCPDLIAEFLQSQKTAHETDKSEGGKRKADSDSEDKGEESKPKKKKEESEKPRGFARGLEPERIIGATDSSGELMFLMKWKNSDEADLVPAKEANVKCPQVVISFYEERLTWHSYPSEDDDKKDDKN
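AlphaScreen: HP1-beta (50 nM) preformed 30 min with biotin-H3(1-18)K9me3 peptide (50 nM) in PBS pH 7.4, 0.01% Tween-20. Compound added for 30 min at RT, then streptavidin donor/nickel chelate acceptor beads (10 ug/mL) for 30 min.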
JMJD2A Tudor inh = blocks the human JMJD2A Tudor domain; O75164; AlphaScreen JMJD2A-Tudor / H3K4me3 peptide binding; Potency, µM (top dose mostly 114 µM), inactives show top-dose activity change, negative = inhibition, most hits filed as inhibitors; hit rate 4.4% among 390,000; AID 504339; further: potency means the concentration at half of the fitted maximal effect; on the % scale 0 is the no-effect control and ±100 the full control effect; nearly all actives have a fitted effect of over 50% in size
BAZ2B inh = BAZ2B (human) inhibition; hit rate 4.4% among 360,000; AlphaScreen BAZ2B-H3K14Ac peptide displacement; Potency, µM (doses to about 114 µM), for the others: at the top dose activity change, negative = inhibition, actives largely listed as inhibitors; Q9UIF8; further: potency means the concentration at half of the fitted maximal effect; on the % scale 0 is the no-effect control and ±100 the full control effect; nearly all actives have a fitted effect of over 60% in size
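Complex of BAZ2B and biotin-H3K14Ac (50 nM apiece) forms over 30 min at RT, then faces library compounds up to 110 uM for another 30 min; AlphaScreen beads added, 20 min dark incubation, luminescence read.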
CtBP-E1A blk = inhibitors of CtBP/E1A interaction; activity change, % (test concentration not listed); AlphaScreen GST-E1A/His-CtBP binding, 1536-well; stronger effect = lower value; hit rate 0.49% among 340,000; in the data active means activity change below about -65%; inconclusive means mostly about -30% to -63%; further: on the % scale 0 is the no-effect control and ±100 the full control effect
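In 5 uL wells, 23 nL compound meets equimolar GST-E1A and His-CtBP (5X stock 125 nM each) for 2 h, 37 °C. Beads (5X, 50 ug/mL) then 1 h, 37 °C, dark.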
Six1-Eya2 blk = Six1/Eya2 interaction inhibition; AlphaScreen GST-Six1/His-Eya2 binding, biochemical; stronger effect = lower value; activity change, % (concentration not given with the values); hit rate 0.56% among 360,000; AID 651725; Q15475+O00167; in the data active means activity change below about -65%; inconclusive means mostly about -30% to -63%; further: on the % scale 0 is the no-effect control and ±100 the full control effect
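AlphaScreen with GST-Six1 and His-Eya2 (5X mix: 250 nM and 500 nM), glutathione donor and nickel acceptor beads; buffer 50 mM Tris pH 8.0, 300 mM NaCl, 1 mM TCEP; 1 h at 37 C in the dark.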
G9a block = blocks human histone lysine methyltransferase G9a; Potency, µM (top dose mostly 102 µM), inactives show top-dose activity, negative = inhibition, actives largely listed as inhibitors; Q96KQ7; G9a H3K9 monomethylation, AlphaScreen, 2 h; hit rate 8.8% among 350,000; further: potency means the concentration at half of the fitted maximal effect; on the % scale 0 is the no-effect control and ±100 the full control effect; nearly all actives have a fitted effect of over 75% in size
Target sequence (Q96KQ7 913-1193 limits assumed): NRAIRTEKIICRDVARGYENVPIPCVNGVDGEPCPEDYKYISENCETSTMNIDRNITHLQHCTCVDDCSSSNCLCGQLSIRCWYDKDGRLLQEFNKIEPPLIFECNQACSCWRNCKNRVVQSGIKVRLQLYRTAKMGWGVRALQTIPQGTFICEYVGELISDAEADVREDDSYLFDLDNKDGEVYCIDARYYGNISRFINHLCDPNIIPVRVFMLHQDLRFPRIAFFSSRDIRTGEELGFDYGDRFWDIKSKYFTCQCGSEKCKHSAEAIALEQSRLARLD
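Using a bead-based AlphaScreen, monomethylated H3K9 product from 2 h room-temperature reactions (G9a 20 nM, peptide 500 nM, SAM 20 uM) was detected with 0.5 ug/mL rabbit anti-H3K9me1 antibody.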
The depositor's hits bear a star; ? = inconclusive; . = no result shown; [ ] = dose if it differs, or a comment. Most compounds without a hit are left out; they make up all but 10% or so of the library. Unless noted, the call rests on the fitted dose curve; in most records, active means well fitted inhibition curve with a large enough effect; inconclusive means small, poorly fitted or top-dose-only effect; inactive means no such curve, though single readings can be large or run the other way.

SMILES | HP1b chromo inh | JMJD2A Tudor inh | BAZ2B inh | CtBP-E1A blk | Six1-Eya2 blk | G9a block
CCOc1ccc(N(c2nc(-c3ccc(OC)c(OC)c3)no2)c2nc(-c3ccc(OC)c(OC)c3)no2)cc1 | 17% | -18% | -1% | . | . | 12%[59 µM]
Cc1c(Cl)cnc(NC(=O)COC(=O)/C=C/c2ccco2)c1Cl | -4% | ? | 50µM* | -3 | ? | 45µM*
COc1cnc(SC)nc1Nc1ccc(C#N)cc1 | 31% | -5% | -18% | . | -18 | 7%[12.7 µM]
COc1ccc(CC2(CO)CCN(S(=O)(=O)c3cccc4cccnc34)CC2)cc1 | 23% | -19% | -3% | -2 | -5 | 0%
CCOC(=O)N1CCC(N2Cc3cccc(C(=O)NC(C)c4ccc5c(c4)OCCO5)c3C2=O)CC1 (stereo not drawn) | 23% | -32% | -10% | -9 | -2 | 40µM*
COc1cc(-c2nn3c(-c4ccco4)nnc3s2)cc(OC)c1OC | . | . | 6% | . | . | 22%
COc1ccc(S(=O)(=O)N(Cc2ccccc2)Cc2nc(-c3ccccc3)no2)cc1 | 56% | 49% | 13% | 1 | 5 | 37%[12.7 µM]
COc1ccc(-c2ncc3ccccn23)cc1OC | ? | 3.5µM* | 32µM* | 1 | -5 | 14µM*
COc1ccc(S(=O)(=O)N(CC(=O)Nc2ccccc2Br)Cc2ccccc2)cc1 | 44% | 8% | 8% | . | . | 32%[59 µM]
COc1ccccc1NCCC(=O)OCC(=O)NC1CCCCCC1 | 30% | -10% | -11% | -2 | -5 | -18%
CC1CCCCN1CCn1c(=S)[nH]c2ncccc2c1=O (stereo not drawn) | -2% | 40µM* | -25% | 5 | 18 | ?
CC(=O)NC(=S)Nc1ccccc1N1CCCCC1 | 26%[57 µM] | -8% | -27% | -7 | -10 | 50µM*
CCN(CC)CCN(C)C1CCC(c2ccccc2)CC1 (stereo not drawn) | ? | 6.3µM* | 56µM* | -3 | -1 | 8.9µM*
COc1cc(NC(=S)NC(=O)c2ccccc2F)ccc1NC(=O)c1ccco1 | ? | ? | 1% | 3 | 2 | 7.9µM*
CCSc1nc(N)c2c3c(sc2n1)CN(C)CC3 | . | . | 7% | . | . | 45µM*
CC(=O)NC(=S)Nc1sc2c(c1C#N)CCCCC2 | -12% | -24% | 4% | 0 | -3 | 45µM*
CCN1C(=O)N(CC)c2cccc3cccc1c23 | 16% | -16% | 1% | . | -1 | 26%
CC(C)NC(=O)NC(=O)CSc1ccc(S(=O)(=O)N2CCOCC2)cn1 | 22% | 10% | 34% | -20 | 9 | 45µM*
CCC(C)(C)c1ccc(Oc2ccc(N)cc2)cc1 | ? | 56µM* | ? | 3 | -16 | 40µM*
Cc1ccccc1C(=O)N/N=C1/SCC(=O)N1Cc1ccc2c(c1)OCO2 | 17% | -13% | 11% | 1 | 9 | 25%[59 µM]
CCOc1ccc(N2C(=O)CC(N)C2=O)cc1 (stereo not drawn) | -24% | -11% | 0% | 2 | -1 | 7.9µM*
CC1CCN(c2ccccc2NC(=S)NC(=O)C(C)(C)C)CC1 | -9% | -30% | ? | -13 | -13 | ?
CN1CCN(C(=S)c2cn(CCOc3ccccc3F)c3ccccc23)CC1 | ? | 50µM* | ? | -2 | ? | 35µM*
COc1ccc(Cc2nnc(SCC(=O)N3CCN(c4ccccc4)CC3)o2)cc1 | 64% | -13% | -8% | 4 | -1 | ?
CC(C)Oc1ccc(CNC(=O)c2ccc(NC(=O)N3CC(C)Sc4ccccc43)cc2)cc1 (stereo not drawn) | 19% | -11% | -12% | . | . | 1%[59 µM]
SMILES | HP1b chromo inh | JMJD2A Tudor inh | BAZ2B inh | CtBP-E1A blk | Six1-Eya2 blk | G9a block
COc1ccc(NC(=O)CN(CC(=O)Nc2ccc(OC)cc2)C(C)(C)CO)cc1 | 14% | -15% | -23% | 4 | 5 | 71µM*
CCn1c(=O)c2cc(C(=O)Nc3cccc(C(F)(F)F)c3)sc2c2ccccc21 | 32% | 2% | -9% | . | . | -3%[59 µM]
Cc1ccc(C)c(Cn2c(=O)n(-c3ccc(F)cc3)c(=O)c3sc4ccccc4c32)c1 | 32% | -11% | -2% | . | . | -3%[59 µM]
Cc1ccc(S(=O)(=O)NCC(c2ccc(N(C)C)cc2)N2CCc3ccccc32)cc1C (stereo not drawn) | -24% | 7.1µM* | 6.3µM* | . | . | 5.6µM*
Cc1ccc(NC(=O)c2ccc(S(=O)(=O)N3CCCC3)cc2)nc1 | -6% | -11% | -2% | 1 | 1 | 7%
Cc1cc(N2CCN(C)CC2)nc2ccc(NC(=S)N3CCCCC3)cc12 | 9% | -32% | ? | -11 | -9 | 25µM*
Cc1cc(-c2n[nH]c(=S)n2/N=C/c2cccs2)n[nH]1 | 7% | 6.3µM* | -38% | 2 | -4 | 0.35µM*
COc1ccccc1C(=O)NC(=O)CSc1cccc[n+]1[O-] | 8% | -4% | 7% | 1 | -4 | 8%
Cc1cc(N2CCN(C)CC2)nc2ccc(NC(=S)NCc3cccs3)cc12 | -7% | -33% | -33% | -10 | -4 | 40µM*
COc1ccc(NC(=O)c2cc(C(C)=O)n3ccccc23)cc1 | 25% | -7% | -11% | . | . | 1%[59 µM]
N#Cc1ccc(OCC(=O)NCCCn2ccnc2)cc1 | 9%[57 µM] | 63µM* | . | ? | ? | .
CC(=O)c1cc(-c2ccccc2)n(CCC(=O)NCc2ccc(C)cc2)c1C | 32% | -10% | 1% | . | . | 2%[59 µM]
